Reference: PubChem BioAssay
Several values for one entry are separate records, joined by “and”; a condition that tells them apart may be missing. Equal entries are not always repeated. Records with an inconclusive call do not appear. Activity calls are given as the source filed them.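 How the source made its calls, unless noted: active means normalized viability below 100% at a tested concentration; inactive means the rest.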

Assays:
[1] = growth inhibition of DIPG glioma cells, dose response, cell-based, SU-DIPG-XIII, MIPE4.0, CellTiter-Glo, qHTS (AID 1347061; cut-off not given, nearly all actives have AC50 up to about 37 µM;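 further: cells exposed to compound for 48 hours before readout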); settings: SU-DIPG-XIII viability, CellTiter-Glo ATP luminescence
[2] = growth inhibition of DIPG glioma cells, dose response, cell-based, SU-DIPG-IV, MIPE4.0, CellTiter-Glo, qHTS (AID 1347063; cut-off not given, nearly all actives have AC50 up to about 30 µM;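 further: compound exposure lasted 48 hours before the viability readout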); settings: SU-DIPG-IV viability, CellTiter-Glo ATP luminescence
[3] = growth inhibition of DIPG glioma cells, dose response, cell-based, SU-DIPG-XIII, MIPE5.0, CellTiter-Glo, qHTS (AID 1347064; cut-off not given, nearly all actives have AC50 up to about 23 µM;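 on AC50: cells exposed to compound for 48 hours before the viability read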); settings: SU-DIPG-XIII viability, CellTiter-Glo ATP luminescence
[4] = viability loss in pontine glioma line – cell-based, SU-DIPG-XXV, MIPE5.0, CellTiter-Glo, qHTS, dose response (AID 1347065; cut-off not given, nearly all actives have AC50 up to about 26 µM;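 further: cells exposed to compound for 48 hours before ATP readout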); settings: CellTiter-Glo ATP luminescence
[5] = SU-DIPG-XXV glioma cell viability, MIPE5.0 library, qHTS (AID 1347068; cut-off not given, nearly all actives have IC50 up to about 30 µM;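 on IC50: cells exposed to compound for 48 hours before viability readout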)
[6] = modifiers of HSF1 nuclear foci, imaging, Selleck Cancer Library (AID 1347162; in the data active means plate-normalised HSF1 focus index below about 0.46); settings: human cells, at 10 µM; SSMD: measured here: HSF1 foci SSMD mean; cell count: measured here: cell number; plate-normalised HSF1 focus index: stronger effect = lower value
[7] = ovarian cancer cell viability with rucaparib, profiling panel, oncology-focused library, rucaparib conditional (AID 1508598); settings: patient-derived ovarian cancer cells, CellTiter-Glo viability, 144 h, stronger effect = lower value
[8] = SU-DIPG-VI glioma cell viability, MIPE4.0 library, CellTiter-Glo luminescence, qHTS (AID 1347066; cut-off not given, nearly all actives have AC50 up to about 30 µM;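 further: cells exposed to compound for 48 hours before readout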); settings: CellTiter-Glo ATP luminescence
[9] = growth inhibition of DIPG glioma cells, dose response, cell-based, JHH-DIPG-1, MIPE4.0, CellTiter-Glo, qHTS (AID 1347062; cut-off not given, nearly all actives have AC50 up to about 27 µM); settings: JHH-DIPG-1 viability, CellTiter-Glo ATP luminescence
[10] = sensitizers of A549 cells to miR-34 induction, primary screen, imaging, A549 dox-inducible miR-34, nuclei and caspase counts (AID 1347080;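 active means compounds whose cell count with miR-34 switched on is under 0.7 times the count with it off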); settings: A549 miR-34 inducible, Hoechst nuclei count, 48 h
[11] = survival rescue of mitochondrial mutant cells in low glucose, primary screen, MELAS cybrids, Rieske KO mouse fibroblasts, CellTiter-Glo (AID 1508586;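 active means mean z-score across replicates of 1.96 or higher in either the MELAS or the Rieske mutant cell line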;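 further: z relative to plate mean and SD of compound and empty wells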)
[12] = JHH-DIPG-1 glioma cell viability, MIPE5.0 library, CellTiter-Glo luminescence, qHTS (AID 1347067; cut-off not given, nearly all actives have AC50 up to about 26 µM;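 further: cells exposed to compound for 48 hours before readout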); settings: JHH-DIPG-1 glioma viability, CellTiter-Glo ATP luminescence
[13] = stronger effect = lower value, cell number ratio, induced over uninduced
[14] = measured here: relative caspase fold change +Dox/-Dox
[15] = measured here: total cells with miR-34 induction, stronger effect = lower value
[16] = measured here: total cells without miR-34 induction
[17] = MELAS cybrid survival, CellTiter-Glo 48 h, stronger effect = higher value
[18] = Rieske KO mouse fibroblast survival, CellTiter-Glo 72 h

## CCn1c(-c2nonc2N)nc2c(C#CC(C)(C)O)ncc(OC[C@H]3CCCNC3)c21
[1]
  AC50: 16.6 µM (active)
[2]
  AC50: 7.43 µM (active)
[3]
  AC50: 2.63 µM (active)
[4]
  AC50: 2.35 µM (active)
[5]
  IC50: 16.6 µM (active)
[6]
  SSMD: 1.18
  cell count: 6930
  plate-normalised HSF1 focus index: 1.06 (inactive)
[7]; at 0.000305 µM, OCI-C5x cells, with rucaparib 10 µM, 100% = cells with rucaparib alone
  viability: 119% (inactive)
[7]; at 0.000305 µM, OCI-C5x cells, without rucaparib
  viability: 119% (inactive)
[7]; at 0.000305 µM, OCI-P5x cells, with rucaparib 20 µM, 100% = cells with rucaparib alone
  viability: 98.8% (active)
[7]; at 0.000305 µM, OCI-P5x cells, without rucaparib
  viability: 93.1% (active)
[7]; at 0.00122 µM, OCI-C5x cells, with rucaparib 10 µM, 100% = cells with rucaparib alone
  viability: 129% (inactive)
[7]; at 0.00122 µM, OCI-C5x cells, without rucaparib
  viability: 125% (inactive)
[7]; at 0.00122 µM, OCI-P5x cells, with rucaparib 20 µM, 100% = cells with rucaparib alone
  viability: 100% (inactive)
[7]; at 0.00122 µM, OCI-P5x cells, without rucaparib
  viability: 99.7% (active)
[7]; at 0.00488 µM, OCI-C5x cells, with rucaparib 10 µM, 100% = cells with rucaparib alone
  viability: 133% (inactive)
[7]; at 0.00488 µM, OCI-C5x cells, without rucaparib
  viability: 119% (inactive)
[7]; at 0.00488 µM, OCI-P5x cells, with rucaparib 20 µM, 100% = cells with rucaparib alone
  viability: 109% (inactive)
[7]; at 0.00488 µM, OCI-P5x cells, without rucaparib
  viability: 99.7% (active)
[7]; at 0.0195 µM, OCI-C5x cells, with rucaparib 10 µM, 100% = cells with rucaparib alone
  viability: 118% (inactive)
[7]; at 0.0195 µM, OCI-C5x cells, without rucaparib
  viability: 125% (inactive)
[7]; at 0.0195 µM, OCI-P5x cells, with rucaparib 20 µM, 100% = cells with rucaparib alone
  viability: 107% (inactive)
[7]; at 0.0195 µM, OCI-P5x cells, without rucaparib
  viability: 109% (inactive)
[7]; at 0.0781 µM, OCI-C5x cells, with rucaparib 10 µM, 100% = cells with rucaparib alone
  viability: 124% (inactive)
[7]; at 0.0781 µM, OCI-C5x cells, without rucaparib
  viability: 119% (inactive)
[7]; at 0.0781 µM, OCI-P5x cells, with rucaparib 20 µM, 100% = cells with rucaparib alone
  viability: 89.1% (active)
[7]; at 0.0781 µM, OCI-P5x cells, without rucaparib
  viability: 101% (inactive)
[7]; at 0.313 µM, OCI-C5x cells, with rucaparib 10 µM, 100% = cells with rucaparib alone
  viability: 113% (inactive)
[7]; at 0.313 µM, OCI-C5x cells, without rucaparib
  viability: 131% (inactive)
[7]; at 0.313 µM, OCI-P5x cells, with rucaparib 20 µM, 100% = cells with rucaparib alone
  viability: 85.8% (active)
[7]; at 0.313 µM, OCI-P5x cells, without rucaparib
  viability: 109% (inactive)
[7]; at 1.25 µM, OCI-C5x cells, with rucaparib 10 µM, 100% = cells with rucaparib alone
  viability: 114% (inactive)
[7]; at 1.25 µM, OCI-C5x cells, without rucaparib
  viability: 136% (inactive)
[7]; at 1.25 µM, OCI-P5x cells, with rucaparib 20 µM, 100% = cells with rucaparib alone
  viability: 72.5% (active)
[7]; at 1.25 µM, OCI-P5x cells, without rucaparib
  viability: 90.8% (active)
[7]; at 5 µM, OCI-C5x cells, with rucaparib 10 µM, 100% = cells with rucaparib alone
  viability: 94.5% (active)
[7]; at 5 µM, OCI-C5x cells, without rucaparib
  viability: 128% (inactive)
[7]; at 5 µM, OCI-P5x cells, with rucaparib 20 µM, 100% = cells with rucaparib alone
  viability: 67.2% (active)
[7]; at 5 µM, OCI-P5x cells, without rucaparib
  viability: 68.3% (active)

## C[C@@H](O)[C@H]1C(=O)N2C(C(=O)OCOC(=O)C(C)(C)C)=C(SC3CN(C4=NCCS4)C3)[C@H](C)[C@H]12
[1]
  outcome: inactive
[8]
  outcome: inactive

## O=C1C(CCC(O)c2ccc(F)cc2)C(c2ccc(O)cc2)N1c1ccc(F)cc1 (stereo not given)
[1]
  outcome: inactive
[9]
  outcome: inactive
[8]
  outcome: inactive
[10]; [13]
  fold change: 0.893 (inactive) and 0.906 (inactive)
[10]; [14]
  fold change: 1.57 and 0.763
[10]; [15]
  cell count: 7660 and 7830
[10]; [16]
  cell count: 8580 and 8640
[11]; [17]
  z-score: -0.505 (inactive)
[11]; [18]
  z-score: -0.0457

## Cc1ccc2c(c1)c1c(n2CCc2ccc(C)nc2)CCN(C)C1
[1]
  outcome: inactive
[2]
  outcome: inactive
[8]
  outcome: inactive

## CS(=O)(=O)N(Cc1ccco1)CC(O)Cn1c2ccccc2c2ccccc21 (stereo not given)
[1]
  outcome: inactive
[3]
  outcome: inactive
[4]
  outcome: inactive
[8]
  outcome: inactive
[12]
  outcome: inactive
[5]
  outcome: inactive

## Cc1c(NC(=O)c2ccc(C(C)(C)C)cc2)cccc1-c1cn(C)c(=O)c(Nc2ccc(C(=O)N3CCOCC3)cc2)n1
[1]
  outcome: inactive
[2]
  AC50: 10.5 µM (active)
[8]
  outcome: inactive
[5]
  outcome: inactive
[10]; [13]
  fold change: 1.11 (inactive)
[10]; [14]
  fold change: 0.695
[10]; [15]
  cell count: 5460
[10]; [16]
  cell count: 4900
[11]; [17]
  z-score: -0.54 (inactive)
[11]; [18]
  z-score: -0.156
